According to PubChem BioAssay AID488789 (Broad Institute, 2010):
Measured potencies and affinities stand elsewhere. Inconclusive results are not listed. Active and inactive are the calls of the source.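 Rule for the calls: active = samples whose fitted half-maximal inhibition concentration is no more than ten times the top valid dose tested; inconclusive = flat response between -70 and -30, or invalid curve fit; inactive = flat within 30 of zero, potency above limit, or signal rising.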

target: Trypsin (Sus scrofa) (UniProt P00761); experiment: trypsin protease activity blockade – biochemical, quenched peptide fluorescence, cherry-pick, selectivity assay for Rce1 protease inhibitor project, dose response (AID 488789); conditions: porcine trypsin, quenched peptide cleavage fluorescence; series mostly up to 10 µM; activity change, negative = inhibition: at the top concentration;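 note: more negative means stronger trypsin inhibition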
Sequence (P00761 whole entry, looked up): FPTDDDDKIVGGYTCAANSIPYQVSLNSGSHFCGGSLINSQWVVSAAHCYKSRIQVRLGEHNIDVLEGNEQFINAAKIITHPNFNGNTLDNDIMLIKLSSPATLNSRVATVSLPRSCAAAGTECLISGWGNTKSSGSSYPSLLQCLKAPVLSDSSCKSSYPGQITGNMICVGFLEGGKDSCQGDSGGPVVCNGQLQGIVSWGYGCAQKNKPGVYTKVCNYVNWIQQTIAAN

Activity change, negative = inhibition, inactive:
CCN1CCN(CC(O)COc2ccc3c(C)cc(=O)oc3c2)CC1 (stereo not drawn) 11.8%
Cc1ccc(S(=O)(=O)Nc2ccccc2C(=O)NCC2CCCO2)cc1 (stereo not drawn) -0.29%
CCN(CC)CCCN(Cc1cc2cc3c(cc2[nH]c1=O)OCO3)C(=S)NCCCN(C)C -25%
COc1ccccc1NC(=O)CN(c1ccc(C23CC4CC(CC(C4)C2)C3)cc1)S(C)(=O)=O 13.8%
COc1ccc(Cl)cc1C(=O)Nc1ccc2c(c1)OCO2 -2.45%
C[n+]1c2n(c3ccccc31)N=C(c1cc(C(C)(C)C)c(O)c(C(C)(C)C)c1)CS2 5.04%
COc1cccc(-c2cc(C(F)(F)F)n3ncc(S(=O)(=O)c4ccccc4)c3n2)c1 3.61%
COc1cccc(NC(=O)Nc2cccn(Cc3ccc(C)cc3)c2=O)c1 5.65%
Cc1ccc2c(C)c(C(=O)N(Cc3ccc(F)cc3)C3CCS(=O)(=O)C3)oc2c1 (stereo not drawn) 10.8%
O=C(C[n+]1cc2ccccc2c2ccccc21)c1ccccc1 -8.51%
O=C(O)CCc1nc2cc(C(F)(F)F)ccc2n(Cc2ccccc2)c1=O 3.97%
COc1ccc(N2CCN(C(=O)c3cc(-c4cccs4)nc4ccccc34)CC2)cc1 -3.39%
Cc1ccc(-c2c(C(=O)N/N=C/c3cccc(Cl)c3)nnn2-c2nonc2N)cc1 3.16%
Cc1cc(N2CCOCC2)n2cc(-c3ccccc3)nc2n1 -0.296%
CCC(C)(C)c1ccc(OCCCC[n+]2cccc(C)c2)c(C(C)(C)CC)c1 15.5%
Cn1c(=O)c(C(=O)NCCO)c(O)c2ccccc21 -1.13%
O=C(C(Cc1ccccc1)N1C(=O)c2ccccc2C1=O)N1c2ccccc2CCc2ccccc21 (stereo not drawn) 1.44%
CCn1nc(C)cc1C(=O)NC1CC(C)(C)Cc2c1cnn2-c1cccc(F)c1 (stereo not drawn) 18.9%
CC(=O)N(C)c1ccc(NC(=O)/C=C/c2ccccc2Cl)cc1 6.67%
CCOC(=O)C[C@H]1c2ccccc2S(=O)(=O)N1Cc1cc(OC)c(OC)c(OC)c1 -8.57%
O=C(O)c1ccc(N/N=C/c2ccc(-c3ccccc3Cl)o2)cc1 0.708%
CCOC(=O)c1cc(-c2ccccc2)sc1NC(=O)C(C)Sc1nnnn1C (stereo not drawn) 7.62%
CC1=NN(c2ccccc2)C(=O)/C1=C\c1ccc(Br)s1 10.2%
O=C(CCNC(=O)N1CC(=O)Nc2ccccc21)NCCc1cccc(F)c1 6.18%
Cc1ccc(S(=O)(=O)CC(=O)N2CCN(c3ccccc3F)CC2)cc1 12.2%
CCCCn1c(=O)[nH]c(=O)c2c1nc(-c1ccc(OC)c(Br)c1)n2CC(C)C 11.2%
O=C(CN1CCC(NC(=O)c2ccc(Br)cc2)CC1)NCc1cccs1 5.08%
COC(C[C@H](O)C[C@H](O)[C@@H](C)OCc1ccccc1)OC 4.45%
O=C(c1cnc(Cl)c(Cl)c1)N1CCC(Cc2ccccc2)CC1 5.08%
CC(C)CC(=O)NC(=S)Nc1ccc(S(=O)(=O)Nc2nccs2)cc1 3.91%
COc1ccc(CN2CCN(C(c3ccc(F)cc3)c3ccc(F)cc3)CC2)c(OC)c1OC 5.69%
COc1ccc(NS(=O)(=O)c2c(C)cc(C)cc2C)cc1 3.93%
CCN(CC)c1ccc(/C=N/NC(=O)C(O)(c2ccccc2)c2ccccc2)o1 15.6%
CCCCCCCCCCOC(=O)Cn1c(COc2ccccc2C)[n+](C)c2ccccc21 10.7%
CCCN(CCC)CCNC(=O)c1cc2c(-c3ccc(Cl)cc3)nn(C)c2s1 5.01%
COc1ccc(Cn2c(N)c(S(=O)(=O)c3cccs3)c3nc4ccccc4nc32)cc1 10.7%
Cc1cccc(N2CCc3c2nc2ccc(Br)cc2c3N)c1 -7.41%

outcome, inactive:
NC(=NCCCCCCN=C(N)/N=C(\N)Nc1ccc(Cl)cc1)/N=C(\N)Nc1ccc(Cl)cc1
